Reference: PubChem BioAssay (EPA / NIEHS)
Activity calls are given as the source filed them. Rule for the calls: active = hit-call score of the fitted dose curve at least 0.9, where 1 is the maximum; inactive = score below 0.9.

assay: ATG_RORE_CIS: Attagene CIS-FACTORIAL HepG2 Assay for human RAR-related Orphan Receptor Element (RORE) (AID 2282959); settings: HepG2 Attagene cis-factorial RORE reporter, mRNA; actives raise or lower the signal
Method in brief: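 Cells were HepG2 carrying transfected cis-regulated reporter constructs, dosed for 24 hours. Total RNA was reverse-transcribed and reporter cDNA amplified, fluorescently labeled and sized by capillary electrophoresis. Activity was fitted bidirectionally relative to DMSO.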

Compound | outcome
COCCOCCOCCOCCOCCO | inactive
O=C(O)CCCCC1CCSS1 (centres undefined) | inactive
C#C[C@]1(O)CC[C@H]2[C@@H]3CCC4=Cc5oncc5C[C@]4(C)[C@H]3CC[C@@]21C | inactive
O=C(O)COCCN1CCN(C(c2ccccc2)c2ccc(Cl)cc2)CC1 (centres undefined) | inactive
CCCCN | inactive
COC(=O)Cc1cccc2ccccc12 | inactive
O=Nc1ccc(Nc2ccccc2)cc1 | inactive
CC(C)=CCC[C@](C)(O)[C@@H]1CC=C(C)CC1 | inactive
CCN(CC)c1ccc2c(-c3ccccc3C(=O)O)c3ccc(=[N+](CC)CC)cc-3oc2c1 | inactive
CC(=O)[O][Al][O]C(C)=O | inactive
Cc1cccc(Nc2ccccc2C(=O)O)c1C | inactive

assay: ATG_Sox_CIS: Attagene CIS-FACTORIAL HepG2 Assay for human SRY-box transcription factor (SOX) (AID 2282960); settings: HepG2 Attagene cis-factorial SOX reporter, mRNA; actives raise or lower the signal
Method in brief: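 Transient MRTU transfection of HepG2; 24 h compound incubation; TriZol RNA, oligo(dT) RT, PCR, 6-FAM primer extension, HpaI cut, CE. Bidirectional fit, DMSO = baseline.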

Compound | outcome | AC50
CCOc1ccccc1OCC | inactive | 
c1ccc2[nH]ccc2c1 | inactive | 
CC(=O)O[C@H](CC(=O)[O-])C[N+](C)(C)C | inactive | 
CCN(CC)c1ccc(C(=C2C=CC(=[N+](CC)CC)C=C2)c2ccc(S(=O)(=O)O)cc2S(=O)(=O)[O-])cc1 | inactive | 
CCCCCCCCCCCCCOS(=O)(=O)O | inactive | 
[Ca+2] | inactive | 
c1cc(C(c2ccc(OCC3CO3)cc2)c2ccc(OCC3CO3)cc2)ccc1OCC1CO1 (centres undefined) |  | 9.7 µM (active)
CCn1c2ccccc2c2cc(N)ccc21 | inactive | 
C=C[C@@H](C)CCC=C(C)C | inactive | 
O=C(O)CN(CCN(CC(=O)O)CC(=O)O)CCN(CC(=O)O)CC(=O)O | inactive | 
COC(=O)OC | inactive | 
Cc1c(Cl)c(=O)oc2cc(O)ccc12 | inactive | 
O=Cc1ccc(F)cc1 | inactive | 
C=C(C)C(=O)O | inactive | 
CC(C)OP(=O)(CP(=O)(OC(C)C)OC(C)C)OC(C)C | inactive | 
CCCCOCCOCCOCCOCCO | inactive | 
COc1ccc(Nc2ccccc2)c(C)c1 | inactive | 
CCCC(C)C=O (centres undefined) | inactive | 
CC(=O)Nc1ccccc1O | inactive | 

Compound | outcome | AC50
COc1cc(C(C)(C)C)c(O)c(C(C)(C)C)c1 | inactive | 
CCCC(=O)C(C)=O | inactive | 
O=C(O)c1cn(C2CC2)c2cc(N3CCNCC3)c(F)cc2c1=O | inactive | 
Cc1ccc2ccccc2n1 | inactive | 
CC(C)=CCCC(C)=CCCC(C)=CCO | inactive | 
O=C(Nc1ccccc1)c1cc([N+](=O)[O-])ccc1Cl |  | 40.5 µM (active)
N#Cc1ccccc1 | inactive | 
C[C@H]1C[C@@H]2[C@H]([C@@H](O)C[C@@]3(C)[C@H]2CC[C@]3(O)C(=O)CO)[C@@]2(C)C=CC(=O)C=C12 | inactive | 
COCCOCCOCCOCCOCCO | inactive | 
O=C(O)CCCCC1CCSS1 (centres undefined) | inactive | 
C#C[C@]1(O)CC[C@H]2[C@@H]3CCC4=Cc5oncc5C[C@]4(C)[C@H]3CC[C@@]21C |  | 61.3 µM (active)
O=C(O)COCCN1CCN(C(c2ccccc2)c2ccc(Cl)cc2)CC1 (centres undefined) | inactive | 
CCCCN | inactive | 
COC(=O)Cc1cccc2ccccc12 | inactive | 
O=Nc1ccc(Nc2ccccc2)cc1 |  | 47.6 µM (active)
CC(C)=CCC[C@](C)(O)[C@@H]1CC=C(C)CC1 | inactive | 
CCN(CC)c1ccc2c(-c3ccccc3C(=O)O)c3ccc(=[N+](CC)CC)cc-3oc2c1 | inactive | 
CC(=O)[O][Al][O]C(C)=O | inactive | 
Cc1cccc(Nc2ccccc2C(=O)O)c1C | inactive | 
